Records with an inconclusive call do not appear. Activity calls are given as the source filed them. Unless noted, calls come from the whole dose curve; as a rule, active = well fitted curve in the direction sought with a large enough effect in the repeat runs; inconclusive = weak or mixed curves; inactive = no such curve, though single readings can be large; an effect the other way counts as inactive or inconclusive.
Columns and labels:
[1] = molecular target: Peroxisome proliferator-activated receptor delta (Homo sapiens) (UniProt Q03181); assay: qHTS assay to identify small molecule agonists of the peroxisome proliferator-activated receptor delta (PPARd) signaling pathway (AID 743212; calls by dose curve)
Sequence of Peroxisome proliferator-activated receptor delta (Homo sapiens) (Q03181 whole entry, looked up): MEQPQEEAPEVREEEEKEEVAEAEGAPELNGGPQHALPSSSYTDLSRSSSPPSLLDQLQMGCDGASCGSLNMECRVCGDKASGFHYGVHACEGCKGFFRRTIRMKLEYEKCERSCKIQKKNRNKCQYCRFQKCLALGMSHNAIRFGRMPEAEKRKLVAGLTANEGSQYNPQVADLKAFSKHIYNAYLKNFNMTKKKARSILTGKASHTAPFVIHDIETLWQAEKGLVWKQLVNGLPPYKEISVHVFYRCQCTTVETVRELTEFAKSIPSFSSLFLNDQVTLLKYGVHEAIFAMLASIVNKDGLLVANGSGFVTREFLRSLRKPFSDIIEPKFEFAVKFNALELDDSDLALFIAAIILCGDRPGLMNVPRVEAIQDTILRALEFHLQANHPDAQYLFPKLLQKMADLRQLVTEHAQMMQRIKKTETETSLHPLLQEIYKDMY
In short: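 A PPARd-bla HEK293H line with beta-lactamase under an Upstream Activator Sequence is treated with compounds at 37 C. Substrate loading for 2 h at room temperature precedes the fluorescence measurement.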

[2] = molecular target: Bile acid receptor (Homo sapiens) (UniProt Q96RI1); assay: qHTS assay to identify small molecule antagonists of the farnesoid-X-receptor (FXR) signaling pathway (AID 743217; active = well fitted inhibition curve with a large enough effect in the signal ratio in the repeat runs, not every such curve was filed as active; the % refers to the signal ratio)
Sequence of Bile acid receptor (Homo sapiens) (Q96RI1 whole entry, looked up): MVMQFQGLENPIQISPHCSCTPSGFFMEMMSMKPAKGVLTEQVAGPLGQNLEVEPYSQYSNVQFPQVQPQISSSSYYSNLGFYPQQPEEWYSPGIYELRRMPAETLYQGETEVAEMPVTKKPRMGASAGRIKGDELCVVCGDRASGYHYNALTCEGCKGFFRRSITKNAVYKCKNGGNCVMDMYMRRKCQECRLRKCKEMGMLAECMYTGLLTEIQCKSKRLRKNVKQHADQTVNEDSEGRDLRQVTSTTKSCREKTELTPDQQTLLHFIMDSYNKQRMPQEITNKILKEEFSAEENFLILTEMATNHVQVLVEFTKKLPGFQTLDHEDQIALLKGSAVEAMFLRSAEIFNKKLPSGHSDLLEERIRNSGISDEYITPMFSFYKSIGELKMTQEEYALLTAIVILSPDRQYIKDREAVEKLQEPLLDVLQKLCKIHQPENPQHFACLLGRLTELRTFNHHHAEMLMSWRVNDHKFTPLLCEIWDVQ
In short: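 GeneBLAzer FXR-UAS-bla HEK 293T, CDCA-stimulated (50 uM final). Compound treatment 16 h, 37 °C. Detection: beta-lactamase cleavage of B/G FRET substrate, fluorescence.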

[3] = molecular target: Bile acid receptor (Homo sapiens) (UniProt Q96RI1); assay: qHTS assay to identify small molecule agonists of the farnesoid-X-receptor (FXR) signaling pathway (AID 743220; active = well fitted activation curve with a large enough effect in the signal ratio in the repeat runs, not every such curve was filed as active; the % refers to the signal ratio)
In short: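 Beta-lactamase reporter under UAS control in GeneBLAzer FXR HEK 293T cells (5000/well) measured with LiveBLAzer FRET substrate after 2 h at room temperature. Compound exposure lasted 16 h at 37C.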

[4] = qHTS assay to identify small molecule antagonists of the farnesoid-X-receptor (FXR) signaling pathway - cell viability counter screen (AID 743221; active = well fitted cell-killing curve with a large enough effect in the repeat runs, not every such curve was filed as active; note: nearly all actives have a fitted effect of over 50% in size)
In short: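 Multiplexed counter screen: viability of FXR-bla HEK 293T cells under agonist stimulation by chenodeoxycholic acid (50 uM, final) and test compound for 16 h at 37 C, measured by CellTiter-Glo luminescence in the reporter wells.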

[5] = molecular target: Vitamin D3 receptor (Homo sapiens) (UniProt P11473); assay: qHTS assay to identify small molecule agonists of the vitamin D receptor (VDR) signaling pathway (AID 743222; calls by dose curve)
Sequence of Vitamin D3 receptor (Homo sapiens) (P11473 whole entry, looked up): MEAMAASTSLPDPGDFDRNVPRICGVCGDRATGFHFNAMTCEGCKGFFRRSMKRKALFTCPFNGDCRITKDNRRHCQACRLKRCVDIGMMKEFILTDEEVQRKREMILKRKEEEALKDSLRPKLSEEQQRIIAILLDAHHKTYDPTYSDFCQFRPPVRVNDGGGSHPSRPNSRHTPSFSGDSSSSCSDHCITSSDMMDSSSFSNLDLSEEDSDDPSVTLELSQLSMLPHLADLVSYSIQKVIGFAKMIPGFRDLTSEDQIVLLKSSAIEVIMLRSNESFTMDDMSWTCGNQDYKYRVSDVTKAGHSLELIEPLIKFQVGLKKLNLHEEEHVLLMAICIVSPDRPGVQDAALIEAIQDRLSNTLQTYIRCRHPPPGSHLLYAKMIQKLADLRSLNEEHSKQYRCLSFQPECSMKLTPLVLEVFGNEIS
In short: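 In VDR-bla cells, compound-induced beta-lactamase expression is quantified by FRET substrate fluorescence. Treatment lasts 16 h at 37C; substrate develops 2 h at room temperature.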

[6] = molecular target: Vitamin D3 receptor (Homo sapiens) (UniProt P11473); assay: qHTS assay to identify small molecule antagonists of the vitamin D receptor (VDR) signaling pathway (AID 743223; active = well fitted inhibition curve with a large enough effect in the signal ratio in the repeat runs, not every such curve was filed as active; the % refers to the signal ratio)
In short: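 Cells carrying a VDR-driven beta-lactamase reporter (VDR-bla) were co-treated with compound and 3 nM final 1alpha,25-dihydroxyvitamin D3 for 16 h at 37C; reporter activity was measured as FRET substrate fluorescence after 2 h at room temperature.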

[7] = qHTS assay to identify small molecule agonists of the vitamin D receptor (VDR) signaling pathway - cell viability counter screen (AID 743224); note: series mostly up to about 63 µM; nearly all actives have a fitted effect of over 50% in size
In short: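 Plated VDR-bla cells (4 h, 37C) received compound, incubated 16 h, then LiveBLAzer substrate 2 h RT; CellTiter-Glo added afterwards, luminescence read at 30 min.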

[8] = qHTS assay to identify small molecule agonists of the farnesoid-X-receptor (FXR) signaling pathway - cell viability counter screen (AID 743218); note: nearly all actives have a fitted effect of over 45% in size
In short: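 Parallel cytotoxicity test: compound-treated (16 h, 37 C) HEK 293T FXR-bla reporter cells were lysed with CellTiter-Glo and luminescence recorded.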

[9] = molecular target: Peroxisome proliferator-activated receptor delta (Homo sapiens) (UniProt Q03181); assay: qHTS assay to identify small molecule antagonists of the peroxisome proliferator-activated receptor delta (PPARd) signaling pathway (AID 743215; active = well fitted inhibition curve with a large enough effect in the signal ratio in the repeat runs, not every such curve was filed as active; the % refers to the signal ratio;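 note: cells stimulated with agonist L165041 at 300 nM final during compound exposure; series mostly up to about 62 µM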)
In short: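 HEK293H UAS-bla, PPARd; agonist L165041 300 nM final with cpd in DMSO; 37 C 17 h; FRET substrate, RT 2 h; fluorescence intensity.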

[10] = qHTS assay to identify small molecule antagonists of the peroxisome proliferator-activated receptor delta (PPARd) signaling pathway - cell viability counter screen (AID 743213); note: nearly all actives have a fitted effect of over 50% in size
In short: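 In this counter screen, HEK293H cells carrying a UAS-beta-lactamase reporter are co-treated with test compounds and 300 nM L165041 (final) for 17 h at 37 C; cell viability is quantified by CellTiter-Glo luminescence.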
% is set by controls: 0 for no effect and ±100 for the full control effect.

CCO
inactive: outcome [1] | outcome [2] | outcome [3] | outcome [4] | outcome [5] | outcome [6] | outcome [7]

CC1c2ccccc2CN1NC(=O)c1ccc(Cl)c(S(N)(=O)=O)c1 (stereo not drawn)
inactive: outcome [1] | outcome [2] | outcome [8] | outcome [3] | outcome [4] | outcome [5] | outcome [6] | outcome [7]

Cn1c(=O)c2c(ncn2CCO)n(C)c1=O
inactive: outcome [1] | outcome [9] | outcome [8] | outcome [4] | outcome [5] | outcome [6] | outcome [7]

N#Cc1cscn1
inactive: outcome [10] | outcome [2] | outcome [8] | outcome [3] | outcome [4] | outcome [7]

Fc1ccccc1
inactive: outcome [1] | outcome [8] | outcome [4] | outcome [5] | outcome [7]

CC1CCc2c(N3CCC(O)CC3)c(F)cc3c(=O)c(C(=O)O)cn1c23 (stereo not drawn)
inactive: outcome [1] | outcome [9] | outcome [8] | outcome [4] | outcome [6]

COc1cc2c(cc1OC)CN(C(=O)[C@H](C)N[C@@H](CCc1ccccc1)C(=O)O)[C@H](C(=O)O)C2
inactive: outcome [1] | outcome [9] | outcome [8] | outcome [4] | outcome [7]

CNCCS(=O)(=O)O
inactive: outcome [1] | outcome [9] | outcome [4] | outcome [5]

CCC(=O)Oc1ccc2c(c1)CC[C@@H]1[C@@H]2CC[C@@]2(C)[C@H]1C[C@@H](OC(=O)CC)[C@@H]2OC(=O)CC
inactive: outcome [10] | outcome [2] | outcome [3] | outcome [4] | outcome [5] | outcome [6] | outcome [7]

CC(=O)CC(=O)OC(C)(C)C
inactive: outcome [1] | outcome [9] | outcome [8] | outcome [4] | outcome [5] | outcome [7]

O=C(NCN1CCOCC1)c1cnccn1
inactive: outcome [1] | outcome [9] | outcome [8] | outcome [4] | outcome [5] | outcome [7]

CSc1cnccn1
inactive: outcome [1] | outcome [9] | outcome [3] | outcome [4] | outcome [5] | outcome [6] | outcome [7]

c1ccc(-c2nn[nH]n2)cc1
inactive: outcome [10] | outcome [2] | outcome [3] | outcome [4] | outcome [5] | outcome [7]

CCC(C)OC(C)CC (stereo not drawn)
inactive: outcome [1] | outcome [9] | outcome [8] | outcome [5] | outcome [7]

CCC(C)C(=O)OCCc1ccccc1 (stereo not drawn)
inactive: outcome [1] | outcome [9] | outcome [3] | outcome [4] | outcome [7]

c1ccc(B(c2ccccc2)c2ccccc2)cc1
inactive: outcome [1] | outcome [2] | outcome [8] | outcome [3] | outcome [4] | outcome [5] | outcome [6] | outcome [7]

N[C@@H](CSCCCO)C(=O)O
inactive: outcome [10] | outcome [9] | outcome [8] | outcome [5] | outcome [6]

CCc1occc(=O)c1O
inactive: outcome [1] | outcome [9] | outcome [3] | outcome [4] | outcome [7]

Cn1nnc2c(C(N)=O)ncn2c1=O
inactive: outcome [1] | outcome [9] | outcome [3] | outcome [4] | outcome [5] | outcome [6] | outcome [7]

CCCCOCCOC(=O)COc1ccc(Cl)cc1Cl
inactive: outcome [8] | outcome [4] | outcome [5] | outcome [7]

CC(=O)O[C@@H]1CC2CCC1(C)C2(C)C (stereo partly drawn)
inactive: outcome [10] | outcome [8] | outcome [3] | outcome [4] | outcome [5] | outcome [7]

COc1cc(OC)nc(O[C@H](C(=O)O)C(OC)(c2ccccc2)c2ccccc2)n1
inactive: outcome [10] | outcome [8] | outcome [4] | outcome [5] | outcome [6] | outcome [7]

C=C(C)c1cccc(C(C)(C)N=C=O)c1
inactive: outcome [10] | outcome [8] | outcome [4] | outcome [5] | outcome [6] | outcome [7]

O=C=NCC1CCCC(CN=C=O)C1 (stereo not drawn)
inactive: outcome [10] | outcome [8] | outcome [5] | outcome [6] | outcome [7]

N[C@@H](Cc1ccc(O)cc1)C(=O)O
inactive: activity change, negative = cytotoxicity [4] -1.49% [at 13.2 µM] | activation [5] 10.9% [at 13.4 µM] | activity change, negative = inhibition [6] 1.57% [at 6.95 µM]

Cc1cc(C)c(C(=O)O)c(C)c1
inactive: outcome [10] | outcome [8] | outcome [4] | outcome [7]

CCCCOCC(C)O (stereo not drawn)
inactive: outcome [10] | outcome [8] | outcome [5]

CCC(=O)c1c(O)cc(O)cc1O
inactive: outcome [10] | outcome [2] | outcome [3] | outcome [7]

Cc1c(Cl)cccc1Cl
inactive: outcome [8] | outcome [5] | outcome [6] | outcome [7]

C=C(C)C1CC=C(C)C(=O)C1 (stereo not drawn)
inactive: outcome [10] | outcome [8] | outcome [4] | outcome [5]

Cc1ccc(C(=O)O)cc1[N+](=O)[O-]
inactive: outcome [8] | outcome [4] | outcome [5] | outcome [7]

CC1=NN(c2ccc(S(=O)(=O)O)cc2)C(=O)C1
inactive: outcome [10] | outcome [4] | outcome [5] | outcome [7]

CO[C@@]1(NC(=O)Cc2cccs2)C(=O)N2C(C(=O)O)=C(COC(N)=O)CS[C@@H]21
inactive: outcome [10] | outcome [8] | outcome [4] | outcome [7]

CCCC(CC)c1ccccc1 (stereo not drawn)
inactive: outcome [10] | outcome [5] | outcome [6] | outcome [7]

CC(=O)OC(C)=O
inactive: outcome [10] | outcome [5] | outcome [6] | outcome [7]

C=C(C)[C@@H]1CC=C(C)C(=O)C1
inactive: outcome [10] | outcome [8] | outcome [5] | outcome [6] | outcome [7]

CC(C)CO
inactive: outcome [8] | outcome [5]

CCN(CC)CCN
inactive: outcome [10] | outcome [3] | outcome [4] | outcome [5] | outcome [6] | outcome [7]

OC1OCCOC1O (stereo not drawn)
inactive: outcome [10] | outcome [8] | outcome [3] | outcome [4] | outcome [5] | outcome [6] | outcome [7]

CN(C)CCN(C)CCO
inactive: outcome [10] | outcome [8] | outcome [3] | outcome [4] | outcome [5] | outcome [6] | outcome [7]

CN(C)CCCO[C@@H]1[C@H]2OC(C)(C)O[C@H]2O[C@@H]1C(O)CO (stereo partly drawn)
inactive: outcome [10] | outcome [8] | outcome [4] | outcome [5] | outcome [6]

COP(=O)(O)OP(=O)(O)OC
inactive: outcome [10] | outcome [8] | outcome [4] | outcome [5] | outcome [6] | outcome [7]

CC1OCCC1=O (stereo not drawn)
inactive: outcome [10] | outcome [8] | outcome [7]

COc1c2occc2c(OC)c2c(=O)cc(C)oc12
inactive: outcome [2] | outcome [8] | outcome [3] | outcome [4] | outcome [5] | outcome [6]

O=Cc1ccccc1Cl
inactive: outcome [2] | outcome [8] | outcome [3] | outcome [5] | outcome [6]

O=C(O)CNC(=O)CNC(=O)CNC(=O)CSC(=O)c1ccccc1
inactive: outcome [10] | outcome [4] | outcome [5] | outcome [7]

O=C1NC(c2ccccc2)(c2ccccc2)C(=O)N1COP(=O)(O)O
inactive: outcome [3] | outcome [5] | outcome [6] | outcome [7]

C=C(C)[C@@H]1CC=C(C)CC1
inactive: outcome [10] | outcome [8] | outcome [4]

OC[C@H]1O[C@@H](O[C@@H]2[C@@H](CO)O[C@](O)(CO)[C@H]2O)[C@H](O)[C@@H](O)[C@H]1O
inactive: outcome [8] | outcome [5] | outcome [7]

CN(C)CC/C=C1/c2ccccc2COc2ccc(CC(=O)O)cc21
inactive: outcome [8] | outcome [7]

CCCCCC/C=C/C(=O)OC
inactive: outcome [8] | outcome [3] | outcome [4] | outcome [5] | outcome [6]

COS(=O)(=O)O
inactive: outcome [8] | outcome [3] | outcome [4] | outcome [5]

CC(=O)OCC(=O)Nc1cc(C#N)cc(NC(=O)COC(C)=O)c1Cl
inactive: outcome [8] | outcome [4] | outcome [5] | outcome [6] | outcome [7]

O=C(Cl)c1ccccc1[N+](=O)[O-]
inactive: outcome [10] | outcome [8] | outcome [4]

CC(C)(C)NC[C@H](O)COc1cccc2c1CCCC2=O
inactive: outcome [10] | outcome [8] | outcome [4] | outcome [5] | outcome [6] | outcome [7]

CC(=O)O[C@H]1C[C@@H]2CC[C@@]1(C)C2(C)C
inactive: outcome [10] | outcome [3] | outcome [4] | outcome [5]

— PubChem BioAssay (Tox21)
